According to PubChem BioAssay AID2107 (National Center for Advancing Translational Sciences (NCATS), 2009):
Among all 240,000 compounds or so, about 20 (0.008%) were called active. About 1% were inconclusive and are not listed. Calls come from the whole dose curve; as a rule, active = well fitted inhibition curve with a large enough effect; inconclusive = small, poorly fitted or top-dose-only effect, or effect the other way; inactive = flat fitted curve, though single readings scatter. These entries were drawn from the full list.

Each compound was assayed against Alpha-galactosidase A (Homo sapiens) (UniProt P06280) (assay: qHTS Assay for Inhibitors and Activators of Human alpha-Galactosidase From Spleen Homogenate). Settings: 4MU-alpha-Gal fluorescence, 40 min; series mostly up to 80 µM; activity change, negative = inhibition: at the top concentration.
Sequence of Alpha-galactosidase A (Homo sapiens) (P06280 32-429 limits assumed): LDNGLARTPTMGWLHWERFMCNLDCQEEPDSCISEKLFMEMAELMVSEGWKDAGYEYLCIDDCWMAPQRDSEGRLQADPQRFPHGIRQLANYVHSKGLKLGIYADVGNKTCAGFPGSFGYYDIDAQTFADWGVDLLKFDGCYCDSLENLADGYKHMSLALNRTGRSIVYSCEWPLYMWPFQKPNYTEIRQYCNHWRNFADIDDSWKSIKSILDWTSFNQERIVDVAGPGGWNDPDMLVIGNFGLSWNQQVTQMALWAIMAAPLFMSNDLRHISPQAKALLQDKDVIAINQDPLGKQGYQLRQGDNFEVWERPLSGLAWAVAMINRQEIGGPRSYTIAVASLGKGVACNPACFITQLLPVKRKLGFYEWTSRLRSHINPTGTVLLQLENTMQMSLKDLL
Text: NIH Chemical Genomics Center [NCGC] NIH Molecular Libraries Probe Production Centers Network [MLPCN] MLPCN Grant: R03 MH084842-01 Assay Submitter (PI): Wei Zheng NCGC Assay Overview: Alpha-galactosidase is a homodimeric glycoprotein that hydrolyzes the terminal alpha-galactosyl moieties from glycolipids and glycoproteins. Deficiency of this enzyme results in Fabry Disease with progressive accumulation of globotriaosylceramide and other glycosphingolipids in vascular endothelial cells that causes renal failure, myocardial infarction and stroke, and premature death in patients. It has been reported that the improper folding and trafficking of alpha-galactosidase resulting from genetic mutations may account for a significant number of Fabry patients. […] We optimized this alpha-galactosidase assay in 1536-well plate format for identification of novel small molecule inhibitors or activators with structures other than the sugar analogs in order to develop new pharmacological chaperones. In particular, this assay is directed towards discovering compounds active in more natural setting, tissue homogenate, that may have been missed by screens of the purified enzyme under more stringent conditions.
NCGC Assay Protocol Summary: This is a fluorogenic enzyme assay with 4-methylumbelliferyl-alpha-D-galactopyranoside as the substrate and human spleen homogenate containing alpha-galactosidase as the enzyme preparation. Upon hydrolysis of this fluorogenic substrate, the resulting product, 4-methylumbelliferone (which excites at 365 nm and emits at 440 nm) can be detected by a fluorescence plate reader. Data were normalized to the controls for basal activity (without enzyme) and 100% activity (with enzyme). The AC50 values were determined from concentration-response data modeled with the standard Hill equation. Assay buffer: 50 mM citric acid (titrated with potassium phosphate to pH 5.0), 0.01% Tween-20 (pH 5.0 is an optimal condition for this enzyme assay) 1536-well assay protocol for the alpha-galactosidase from human spleen homogenate: (1) Add 2 ul/well spleen homogenate (1 ug) (2) Add 23 nL compounds in DMSO solution. The final titration was 0.5 nM to 58 uM. (3) Add 2 ul of substrate (1 mM final) (4) Incubate at 37C for 40 min (5) Add 2 ul stop solution (1M NaOH and 1M Glycine mixture, pH 10) (6) Detect the assay plate in a ViewLux plate reader (PerkinElmer) with Ex=365 nm and Em=440nm. Keywords: Alpha-galactosidase, Fabry Disease, pharmacological chaperone, chaperone therapy, high throughput screening, alpha- galactosidase inhibitor, MLSMR, MLSCN, NIH Roadmap, qHTS and NCGC
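Note: 0% = enzyme with vehicle and -100% = no enzyme basal signal.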

Activity change, negative = inhibition, inactive:
C[C@@H]1O[C@@H](OC[C@H]2O[C@@H](Oc3cc(O)c4c(c3)O[C@H](c3ccc(O)c(O)c3)CC4=O)[C@H](O)[C@@H](O)[C@@H]2O)[C@H](O)[C@H](O)[C@H]1O 3.44%, CCOC(=O)C1CCN(c2c(Nc3cc(C)cc(C)c3)c(=O)c2=O)CC1 -0.907%, NC(=O)NC(=O)CSc1nc2cc([N+](=O)[O-])ccc2n1-c1cccc(C(F)(F)F)c1 -1.63%, C[C@H]1CCC[C@@]2(C)CCCC[C@]12O 2.2%, C=C1CCN(C(CC(C)C)C(=O)NCc2cc(OC)c(OC)c(OC)c2)S(=O)(=O)c2ccccc21 (stereo not drawn) -16.2%, COc1ccc(C2/C=C\CN(Cc3ccco3)C(C)C(=O)N2Cc2ccc(F)cc2)cc1 (stereo not drawn) 4.4%, COc1cc(C2OC(c3cc(OC)c(OC)c(OC)c3)C(C)C2C)cc(OC)c1OC (stereo not drawn) 5.9%, COc1ccc(CN(C(=O)CSc2nnc(-c3ccc(OC)c(OC)c3)o2)c2ccc(F)cc2)cc1 10%, C=CCC(C)(O)c1ccco1 (stereo not drawn) -6.7%, CCCCCNC(=O)c1cccnc1SCC(=O)Nc1ccccc1OC -4.08%, CC1(C)CC(N2CCN(C(c3ccccc3)c3ccccc3)CC2)=CC(=[N+]2CCCCC2)C1 3.27%, COc1ccccc1C(=O)N1CCN=C1SCc1cccnc1 0.71%, O=C(NCCCn1ccnc1)c1cc(-c2ccccc2)on1 -0.698%, C=C(C)C1CC=C(C)C(O)C1 (stereo not drawn), C=CCN1c2ccccc2[C@]23C[C@@H](C(=O)OC)N(S(=O)(=O)c4ccc([N+](=O)[O-])cc4)C2=NC(C(=O)OC)=C(C(=O)OC)[C@H]13 -4.05% [at 17.5 µM], [O-][n+]1onc2c1CCc1[nH]c(-c3ccccc3)nc1-2 1.23%, CC(=O)CC(c1ccccc1)C1C(=O)Oc2ccccc2C1=O (stereo not drawn) -10.1%, Cc1nn(C)c(C(=O)NNC(=S)NC2CCCCC2)c1Cl 2.34%, NCCCCC(N)C(=O)O (stereo not drawn) 2.41%, Cn1c(SCC(=O)N/N=C/c2ccc(O)c(O)c2)nc2ccccc21 3.66%, O=c1cc(-c2ccc(O)cc2)oc2c([C@@H]3O[C@H](CO)[C@@H](O)[C@H](O)[C@H]3O)c(O)cc(O)c12 -17.6%, CCN(CC)c1ccc(/C=N/NC(=O)c2cnccn2)c(O)c1 -14.2%, O=C(NCCCO)/C(=C\C=C\c1ccccc1)NC(=O)c1ccccc1Cl 1.56%, COc1ccc(/C=N/Nc2ncnc3sc4c(c23)CCCC4)cc1O 4.96%, COc1ccccc1C1C(C#N)=C(N)Oc2c1c(-c1ccccc1)nn2-c1ccccc1 (stereo not drawn) 6.59%, CC[C@H](C)[C@H](NC(=O)[C@@H](N)CCC(=O)O)C(=O)N[C@@H](CC(C)C)C(=O)N[C@@H](CC(=O)O)C(=O)N[C@H](C(=O)N1CCC[C@H]1C(=O)N[C@@H](CO)C(=O)N[C@H](C(=O)O)[C@@H](C)O)C(C)C -4.11%, C[C@]1(C(=O)NCCc2c[nH]c3ccccc23)C=C[C@@H](Cc2ccccc2)N1C(=O)c1ccccc1, CCC1(CC)C(=O)C2=C3C1[C@H](C(=O)OC)C=C(C(=O)OC)C[C@H]3[C@H]1C(=O)N(Cc3ccccc3)C(=O)[C@H]1[C@H]2C (stereo partly drawn) 6.6%, COc1ccc2c3c1O[C@H]1C[C@@H](O)C=C[C@@]31CCN(C)C2, OCCNCc1cccc(OCc2ccccc2Cl)c1 -3.03%, CC1=NN(C(=O)c2ccc(Br)cc2)C(O)(c2ccccc2)C1 (stereo not drawn) 6.29%, Cc1ccc(-c2nn(CC(C)(C)C)c3ncnc(N)c23)cc1 -4.25%, COc1ccc(-c2c(C)cc3oc(=O)cc(-c4ccccc4)c3c2C)cc1OC 1.37% [at 119 µM], COC(=O)Cc1csc(/N=C/c2c(O)n(-c3cccc(C(F)(F)F)c3)c(=O)c3ccccc23)n1 3.19%, C/C(CCN1CCCCc2nc(C)c(C)cc21)=N\O[C@@H](C)c1cn([C@@H]2COC[C@@H]2O)nn1 2.02% [at 17.5 µM], Cc1nc(C(=O)NCc2ccccc2)sc1C1(C)CC(c2cccnc2)=NO1 (stereo not drawn) 10.3%, CCOC(=O)c1cc(C)nc(S(C)(=O)=O)c1C#N 7.86%, Cc1cc2oc(=O)cc(-c3ccccc3)c2c(C)c1/C=C/c1ccc(F)cc1 10.4% [at 119 µM], CCOc1ccc(NC(=O)COc2ccc(C(=O)NC3CCCc4ccccc43)cc2OC)cc1 (stereo not drawn) 8.14%, O=C(COC(=O)c1ccc(Cl)nc1)NCc1ccc2c(c1)OCO2 1.1%, COc1cc(OC)c2c(C)cc(=O)oc2c1C(CCN1CCCCC1)c1ccc(N(C)C)cc1 (stereo not drawn) -6.87%, COCCCNC(=S)NCCNc1nc2cc(C)c(C)cc2cc1C#N 10.9%, O=C(O)c1ccc(/C=C2/SC(=S)N(c3cccc(C(F)(F)F)c3)C2=O)cc1 5.07%, CCO[C@@H]1OC(C(=O)NCc2nc3ccccc3[nH]2)=C[C@H](C2CCCCC2)[C@H]1CCCO 2.53%, C=CCCN(C(Cc1ccccc1)C(=O)OC)S(=O)(=O)c1cc(Br)ccc1Br (stereo not drawn) 0.915%, COc1ccc(CN2CCC(=O)c3ccccc3S2(=O)=O)cc1 -16.2%, CCOC(=O)C1=C(C)NC2=C(C(=O)CC(C)(C)C2)C1c1ccsc1 (stereo not drawn) 12.5%, O=C(NCC1CC1)C1(C(F)(F)F)C/C(=C\CCO)CCCO1 (stereo not drawn) 6.89%, Cc1scc(C(=O)NNC(=S)NCC(C)C)c1C 1.16%, CCCN1CCC(=O)N(C(CSc2ccc(C)cc2)Cc2ccccc2)CC1 (stereo not drawn) -1.75%, Cc1cc(C(=O)OCC(=O)N2c3ccccc3NC(=O)C2(C)C)c(C)n1-c1ccccc1 13.9%, O=C1/C(=C\c2ccccc2Cl)SC(=S)N1CCC(=O)N1CCCc2ccccc21 0.217%, COc1cccc(N(C(=O)c2ccn[nH]2)C2(C(=O)Nc3c(C)cccc3C)CCCCC2)c1 1.18%, OCC1(Cc2ccccc2C(F)(F)F)CCN(Cc2cccc3cnccc23)CC1 20.6%, C=C1/C(=C\C=C2\CCCC3(C)C2CCC3C(C)/C=C/C(O)C2CC2)CC(O)CC1O (stereo not drawn) -8.26%, Cc1noc(C)c1-c1ccc2ncnc(NCc3ccc4[nH]ccc4c3)c2c1 6.61%, CC(=O)OCC(NC(=O)C(Cc1ccccc1)NC(=O)OC(C)(C)C)C1OC(n2ccc(=O)[nH]c2=O)C(OC(C)=O)C1OC(C)=O (stereo not drawn) 10.3%, COc1ccc(C2CC(O)(c3ccccc3)Oc3cc(C)cc(C)c32)cc1 (stereo not drawn) 4.13%
